Assay outcomes: PubChem BioAssay, National Center for Advancing Translational Sciences (NCATS)
Most compounds without a hit are left out; they make up all but 11% or so of the library.
Luciferase inh – inhibitors of firefly (Photinus pyralis) luciferase | P08659 | purified P. pyralis luciferase, luminescence, biochemical | hit rate 2.5% among 76,000 | Potency, µM (highest dose often 115 µM), most hits filed as inhibitors | AID 1347043; note: nearly all actives have a fitted effect of over 65% in size
Target sequence (P08659 whole entry, looked up): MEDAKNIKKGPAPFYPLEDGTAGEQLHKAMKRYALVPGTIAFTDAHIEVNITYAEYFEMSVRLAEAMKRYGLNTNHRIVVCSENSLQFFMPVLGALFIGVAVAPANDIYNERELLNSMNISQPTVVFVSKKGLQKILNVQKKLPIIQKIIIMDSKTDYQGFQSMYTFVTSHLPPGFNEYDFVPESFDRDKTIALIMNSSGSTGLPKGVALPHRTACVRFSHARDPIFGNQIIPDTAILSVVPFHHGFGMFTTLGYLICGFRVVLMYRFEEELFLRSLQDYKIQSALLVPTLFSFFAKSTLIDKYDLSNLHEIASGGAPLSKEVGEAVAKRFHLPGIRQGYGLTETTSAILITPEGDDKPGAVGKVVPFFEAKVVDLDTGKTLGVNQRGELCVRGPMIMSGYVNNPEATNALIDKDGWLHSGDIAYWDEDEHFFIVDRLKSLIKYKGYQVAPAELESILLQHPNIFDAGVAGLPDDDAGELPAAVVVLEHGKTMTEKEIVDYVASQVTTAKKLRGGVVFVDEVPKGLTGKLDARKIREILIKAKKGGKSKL
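Luminescence read by CCD imager after adding enzyme (10nM final) to wells holding compound, titrated in qHTS. Substrates 10uM each D-luciferin and ATP; buffer 50mM Tris acetate pH 7.5, 10mM Mg acetate, Tween-20, BSA.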
NIH3T3 tox – kills NIH 3T3 cells; NIH 3T3 viability, CellTiter-Glo ATP luminescence, 48-72 h; Potency, µM (highest dose often 96.7 µM), for the others: at the top dose activity change, negative = cytotoxicity, most hits filed as inhibitors; hit rate 4.3% among 94,000; note: nearly all actives have a fitted effect of over 55% in size
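ATP-dependent luminescence (CellTiter-Glo) served as the viability signal for NIH 3T3 cells treated with compound for 48 or 72 hr at 37 °C.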
hNpr1 antagonist – blocks ANP-stimulated signaling of human Npr1 receptor | P16066 | Potency, µM (series often up to 46.3 µM), without a hit: at the top dose activity change, negative = inhibition, actives largely listed as inhibitors | HEK293 hNpr1 GloSensor cGMP, ANP-stimulated luminescence | hit rate 1.6% among 76,000; calls by dose curve; note: nearly all actives have a fitted effect of over 60% in size
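Compound pre-incubated 30 min at room temperature on GloSensor-loaded HEK293 cells stably carrying hNpr1 and the pGS-40F cGMP biosensor. Stimulation uses hNppA at 0.1 nM final; luminescence is taken at baseline and 20 min post-agonist.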
HEK cytotox – HEK 293 cell cytotoxicity | AID 1345083 | HEK 293 viability, ATP luminescence (CellTiter-Glo), 48-72 h | hit rate 6.6% among 94,000 | Potency, µM (titrated, usually from 115 µM), for the others: at the top dose activity change, negative = cytotoxicity, usual class: inhibitors; note: nearly all actives have a fitted effect of over 60% in size
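Cytotoxicity was scored by loss of ATP-coupled luminescence (CellTiter-Glo) in HEK 293 cells. Compound treatment ran 48 or 72 hr at 37 degree Celsius, 5% CO2, 95% humidity.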
* marks the source's active call; other numbers are inactive results; i = inactive; ? = inconclusive; · = no result given; [ ] = remark or other dose. Unless noted, calls come from the whole dose curve; as a rule, active = well fitted curve in the direction sought with a large enough effect; inconclusive = small, poorly fitted or top-dose-only effect, or another doubt; inactive = no such curve, though single readings can be large; an effect the other way counts as inactive or inconclusive. % is set by controls: 0 for no effect and ±100 for the full control effect; potency is the fitted concentration of half-maximal effect.

SMILES	Luciferase inh	NIH3T3 tox	hNpr1 antagonist	HEK cytotox
O=C(Nc1nc2c(s1)CCC2)C1CC(=O)N(c2n[nH]c3cc(Br)ccc23)C1 (configuration not stated)	i	18µM*	-27%	?
O=C(C1CN(c2ccccc2)C(=O)N1)N1CCC(Cc2ccccc2)CC1 (configuration not stated)	i	?	-21%	?
Cc1ccsc1CN1CCC(n2c(C3CC3)nn(C)c2=O)CC1	·	-33%	·	-15%
COc1ccc(F)cc1-c1ccc(CN2CCC(NC(=O)C3CCCCC3)C2)cc1 (configuration not stated)	·	32µM*	·	45µM*
Cc1nn2c(c1-c1ccccc1N1CCCC1)N(C(=O)c1cccc(N(C)C)c1)CCC2	i	?	-5%[70.6 µM]	89µM*
COc1ccccc1C(CC(=O)NCCc1ccccc1)c1c[nH]c2ccccc12 (configuration not stated)	?	40µM*	-5%	?
N#Cc1cccc(-c2c(C(=O)NCC(F)(F)F)nc3sccn23)c1	·	?	·	i
COc1ccc(C(=O)Nc2ccc3c(N4CCOCC4)ncnc3c2)c(C)c1	?	22µM*	0%	?
COc1ccccc1CN1CCC2(CC1)OC(=O)N(Cc1ccccc1F)C2(C)c1ccccc1 (configuration not stated)	i	28µM*	-3%	35µM*
Cc1ccsc1-c1[nH]nc2ncc(-c3ccc(F)cc3)nc12	i	?	-10%[70.6 µM]	71µM*
OC1(CN2CCN(c3ccc(F)c(Cl)c3)CC2)CCCNC1 (configuration not stated)	i	?	3%	79µM*
Cc1c(CN2CCC(O)(c3ccccc3)[C@H](N3CCCC3)C2)cnn1C (some centres not stated)	i	?	2%	?
CC(C)CCN1CCCC2(C1)C(=NC1CCCC1)NC(=O)N2c1cccnc1 (configuration not stated)	·	7.1µM*	·	?
O=C(N[C@H]1CO[C@H]2[C@@H]1OC[C@@H]2n1nnnc1Oc1ccccc1)c1cncnc1	i	i	5%[70.6 µM]	-1%[172 µM]
Cc1cnc(C2CCOCC2)n1C1CCN(C(=O)Nc2ccc3c(c2)OCCO3)CC1	35µM*	-10%	2%	-17%
COc1cccc(-c2ccc(NC(=O)C3CCCN3Cc3cnn(C)c3)cc2)c1 (configuration not stated)	i	?	-1%	45µM*
Cc1noc2c(NCCCn3ccnc3)cc(-c3ccccc3)nc12	i	11µM*	3%[70.6 µM]	?
Cc1csc(NC(=O)C2(C)COCc3cnc(Nc4ccccc4)nc32)n1 (configuration not stated)	i	?	-12%[70.6 µM]	79µM*
COc1ccc(NC(=O)N2CC(Oc3ccc(-c4nc(-c5ccccc5)no4)cc3)C2)cc1	1.4µM*	-3%	-29%	?
COc1ccc(CC(=O)NCCNC(=O)c2ccc(-c3cccc(C(F)(F)F)c3)cc2)cc1	·	-24%	·	25µM*
c1ccc(CN2C[C@H]3CCN(C4CCCC4)C[C@H]32)cc1	·	?	·	-25%
Cc1ccc(C2Cn3nnc(C(=O)N4CCC(C(=O)NCc5cccc(F)c5)CC4)c3CO2)cc1 (configuration not stated)	35µM*	-16%	-2%	-2%
CN1CCN(C(=O)[C@@H]2[C@@H](CC(=O)O)c3cccnc3C(=O)N2Cc2ccccc2)CC1	·	-16%[46.1 µM]	·	?
COc1ccc2nc(CO[C@H]3CN(C(=O)c4ccccc4)C[C@H]3F)[nH]c2c1	?	-18%[138 µM]	0%[70.6 µM]	-23%[172 µM]
OCC1(Cc2ccc(F)cc2F)CCCN(c2cnc3ccccc3n2)C1 (configuration not stated)	i	?	?	40µM*
SMILES	Luciferase inh	NIH3T3 tox	hNpr1 antagonist	HEK cytotox
Cc1ccc(C(=O)N2CCC3(CC2)N=C(c2cccc(Br)c2)NO3)cc1	i	16µM*	?	?
COC1CN(c2cccc(F)c2)C12CCN(C(=O)C1CCCCC1)CC2 (configuration not stated)	i	-22%	-2%	28µM*
c1csc(CN2Cc3[nH]cnc3C[C@H]2c2nc(-c3ccc4ccccc4c3)no2)c1	i	?	-24%[70.6 µM]	50µM*
COCCn1ccc2c(C3=CCOCC3)nc(-c3cccc(N4CCOCC4)c3)cc21	i	45µM*	2%[70.6 µM]	?
Cc1nn2c(c1-c1ccccc1C(C)C)N(C(=O)C1CCOCC1)CCC2	i	?	4%[70.6 µM]	?
CN1c2cc(C(=O)Nc3cccc(C(F)(F)F)c3)ccc2C(=O)N2CCCCCC21 (configuration not stated)	i	?	-16%	?
O=C(Nc1ncc(-c2cccc(F)c2)c2c1OCC2)c1ccncc1	i	?	4%[70.6 µM]	-26%[172 µM]
CC1CCCCN1CCN(C)c1nc(-c2ccncc2)nc2c1cnn2C (configuration not stated)	i	?	-1%	?
Cc1cccc(NC(=O)Nc2ccc(C)n(CC(=O)NCCN3CCCC3)c2=O)c1	i	-13%	0%	-2%
Cc1noc(C)c1-c1cc(-c2ccncc2)cn2cncc12	i	?	2%[70.6 µM]	?
Cc1nnc2ccc(N3CCN(C(=O)NC4CCCC4)CC3)nn12	·	-23%	·	-16%
C[C@@H](NC(=O)Nc1cccnc1)c1onc(-c2ccc(Cl)cc2)c1C(=O)O	i	-4%[138 µM]	5%[70.6 µM]	i
CN(Cc1ccc(C#N)cc1)Cc1cccc2cnccc12	i	?	-23%	?
Cc1nn(Cc2ccccc2)c(C)c1[C@@H]1C=C[C@@H](NC(=O)Nc2cccc(C#N)c2)C1	i	?	-2%[70.6 µM]	71µM*
C[S+](=O)([O-])CCn1ncc2cc(OCc3cccc(-c4ccoc4)c3)ccc21	?	?	?	71µM*
O=S(=O)(c1ccccc1F)N1CC(n2cnnc2-c2ccccc2)C1	·	?	·	-28%
CC1=C[C@@H](CN(C)CCc2ccccn2)[C@H](C(C)C)C[C@H]1Cc1nnc(-c2ccccc2)o1	i	?	-19%	?
COc1cccc(CN2CCNc3cnc(-c4ccccc4)cc3C2)c1	i	?	-16%[70.6 µM]	89µM*
Cc1ccc2c(n1)N(C)[C@H](CO)CCN(C(=O)Nc1ccccc1)C2	i	-14%[138 µM]	-3%[70.6 µM]	-8%[172 µM]
Cc1ccc(C(=O)N2CCCC3(CCNCC3)CC2)cc1Cl	i	79µM*	-1%	?
CCc1cccc2c(C(CC(=O)NCc3ccco3)c3ccc(C)cc3)c[nH]c12 (configuration not stated)	i	?	-12%	35µM*
Cc1cc(C)cc(-c2ccc(CN3CCCC(NC(=O)NC(C)C)C3)cc2)c1 (configuration not stated)	·	-26%	·	-27%
CC(C)N1CCN(C(=O)c2cc3c(=O)[nH]c(-c4ccccc4)cn3n2)CC1	i	-20%	7%	-25%
Cc1nnc(-c2cc(-c3cccc(F)c3)ccn2)n1Cc1ccccc1	i	?	1%[70.6 µM]	89µM*
